# Screens deposited in PubChem BioAssay by National Center for Advancing Translational Sciences (NCATS).
# Giardia kill – kills Giardia lamblia; Giardia lamblia trophozoite viability; activity change, % at 7.66 µM, hits read low; 340,000 compounds, 0.15% hits; in the data active means activity change below about -80%; inconclusive means between about -30% and that limit;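 further: parasites exposed to compound for two days anaerobically before the ATP read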
#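 Trophozoites 100 cells/well + cpd; 48 hrs, 37 deg C, anaerobic. ATPLite 1-Step added, 15-30 min RT, luminescence read (ATP-based viability).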
# IL1B secr inh – blocks inflammasome-driven IL-1 beta release. THP-1 LPS/ATP IL-1B secretion, AlphaLISA, 16 h; active compounds read low. activity change, % at 57.5 µM. 360,000 compounds, 4.7% hits; in the data active means activity change below about -50%; inconclusive means mostly about -30% to -49%
#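 Secreted IL-1B measured by AlphaLISA bead assay after 16 h compound exposure of THP-1 cells; compounds (final up to 57.5 uM) added 1 h before LPS (250 ng/mL) and ATP (1.25 mM) stimulation; lower signal means less secretion.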
# ELG1 DNA repair – inhibitors of ELG1-dependent DNA repair in HEK293T cells; Potency, µM (top dose mostly 46.1 µM), for inactives: top-dose activity change, negative = inhibition, usual class: inhibitors; 330,000 compounds, 2.3% hits; AID 504467; HEK293T ELG1-luciferase reporter, luminescence, 16 h; DNA damage induced by 5-fluorouridine; further: potency means the concentration at half of the fitted maximal effect; nearly all actives have a fitted effect of over 55% in size
#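 Reporter activity after DNA damage by 5-fluorouridine is monitored. Compound-treated cells incubate 16 hr at 37 °C, then ONE-Glo is added for 30 min before luminescence reading.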
# TDP1 cell noCPT – qHTS for Inhibitors of human tyrosyl-DNA phosphodiesterase 1 (TDP1): qHTS in cells in absence of CPT. DT40 Tdp1-/- hTDP1 cells, no CPT, ATP luminescence, 48 h. 420,000 compounds, 15% hits. Potency, µM (highest dose often 46.2 µM), inactives show at the highest dose activity change, negative = growth inhibition, most hits filed as inhibitors. AID 686978, 2013; further: potency means the concentration at half of the fitted maximal effect; nearly all actives have a fitted effect of over 55% in size
#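 A cellular qHTS used chicken DT40 cells lacking endogenous Tdp1 but carrying stably transfected human TDP1. Compounds were applied without camptothecin, and cell growth kinetics were judged by ATP-dependent luminescence after ≥48 hr.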
# TDP1 cell CPT – growth inhibition of DT40 Tdp1-/-;hTDP1 cells with camptothecin (screen for TDP1 inhibitors). Potency, µM (top dose mostly 46.2 µM), for the others: at the top dose activity change, negative = growth inhibition, usual class: inhibitors. AID 686979. chicken DT40 Tdp1-/-;hTDP1 cells + 20 nM CPT, ATP luminescence, 48 h. 420,000 compounds, 12% hits; further: potency means the concentration at half of the fitted maximal effect; nearly all actives have a fitted effect of over 55% in size
#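 Cell growth measured by CellTiter-Glo luminescence after a minimum 48 h, 37 C compound exposure with 20 nM CPT in Tdp1-knockout DT40 cells stably expressing hTDP1, seeded 400/well; qHTS titration format.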
# TDP1 inh – blocks human tyrosyl-DNA phosphodiesterase 1; Q9NUW8; recombinant TDP1, AlphaScreen DNA substrate cleavage; Potency, µM (doses to about 130 µM), for the others: top-dose activity change, negative = inhibition, hits mostly inhibitors; 350,000 compounds, 0.28% hits; further: potency means the concentration at half of the fitted maximal effect; nearly all actives have a fitted effect of over 40% in size
# Target sequence (Q9NUW8 whole entry, looked up): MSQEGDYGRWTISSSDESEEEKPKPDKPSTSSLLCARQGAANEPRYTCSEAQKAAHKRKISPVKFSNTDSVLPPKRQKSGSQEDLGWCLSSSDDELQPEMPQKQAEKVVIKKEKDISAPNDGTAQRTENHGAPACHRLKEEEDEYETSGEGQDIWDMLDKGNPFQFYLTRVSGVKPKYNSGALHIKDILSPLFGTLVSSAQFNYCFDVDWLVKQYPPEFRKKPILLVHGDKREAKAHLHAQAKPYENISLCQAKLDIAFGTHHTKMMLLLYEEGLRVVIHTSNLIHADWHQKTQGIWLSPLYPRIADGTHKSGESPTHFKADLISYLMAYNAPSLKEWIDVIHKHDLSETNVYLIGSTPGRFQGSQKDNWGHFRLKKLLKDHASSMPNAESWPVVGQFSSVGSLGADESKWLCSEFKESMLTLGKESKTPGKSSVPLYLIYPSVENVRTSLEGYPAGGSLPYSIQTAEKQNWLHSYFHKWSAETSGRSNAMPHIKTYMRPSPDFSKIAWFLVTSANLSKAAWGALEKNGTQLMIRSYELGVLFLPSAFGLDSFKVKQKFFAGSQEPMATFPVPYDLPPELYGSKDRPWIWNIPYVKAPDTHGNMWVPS
#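 Compounds were preincubated with Tdp1 (1 nM final) for 15 min at room temperature before substrate (15 nM final) started a 5 min reaction; beads (10 ug/ml final) were then added for 10 min before AlphaScreen detection.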
# The depositor's hits bear a star; i = inactive; ? = inconclusive; nt = not tested or not shown; ! = repeats disagree; [ ] = another dose, or the depositor's remark. Hits are enriched below; roughly 19% of the tested compounds scored in any of these assays. Unless noted, the call rests on the fitted dose curve; in most records, active means well fitted curve in the direction sought with a large enough effect; inconclusive means small, poorly fitted or top-dose-only effect, or another doubt; inactive means no such curve, though single readings can be large; an effect the other way counts as inactive or inconclusive. On the % scale 0 is the no-effect control and ±100 the full control effect.
SMILES,Giardia kill,IL1B secr inh,ELG1 DNA repair,TDP1 cell noCPT,TDP1 cell CPT,TDP1 inh
CCn1c(=O)cc(SCC(=O)Nc2cccc(SC)c2)c2ccccc21,1,-9,?,?,-25%,-5%
Cc1ccc(SCc2cc(=O)n3ccsc3n2)c(C)c1,nt,nt,?,nt,nt,-1%
Cc1cccc(C2C=C(c3ccc(F)cc3)Nc3nc4ccccc4n32)c1 (stereo not drawn),nt,nt,nt,?,?,7%
COc1ccc(Nc2nc(-c3cccs3)nc3ccccc23)cc1,-13,-3,?,23µM*,?,0%
CC(C)CCSc1cc(NCCO)c([N+](=O)[O-])c2nonc12,1,1,?,?,?,6%
N#C/C(=C\c1c[nH]c2ccccc12)C(=O)NC1CC1,-17,?,?,-20%,-15%,nt
COc1ccc(CN2C(=O)c3cccc4cccc(c34)C2c2nc3ccccc3[nH]2)cc1 (stereo not drawn),nt,-21,nt,?,?,nt
CCOc1cc(N2CCOCC2)c(OCC)cc1NC(C)C(=O)N1CCN(CC)CC1 (stereo not drawn),3,64,-20%,-16%,9%,13µM*
O=C1C=CC2(C=C1)O[C@H](Cc1ccccc1)[C@@H](Cc1ccccc1)O2,-5,-100*,nt,0.65µM*,1µM*,nt
Cc1sc2ccccc2[n+]1CCCC[n+]1c(C)sc2ccccc21,nt,nt,nt,2.5µM*,4.5µM*,nt
COc1cc(/C=N/O)ccc1Oc1ccc([N+](=O)[O-])cc1[N+](=O)[O-],-2,0,-6%,18µM*,?,5%
COc1ccc(CN2CCC[C@]3(N[C@H](c4ccc(C(F)(F)F)cc4)[C@@H]4C(=O)N(Cc5ccccc5)C(=O)[C@@H]43)C2=O)cc1,nt,-16,nt,?,?,nt
CCOC(=O)C1CCN(C(=O)CCc2c(C)nc3cc(-c4ccccc4)nn3c2C)CC1,10,2,0%,-28%,?,1%
CCC(C)N(CCNC(=O)c1ccc2c(c1)NC(=O)c1ccccc1S2)C1CCCCC1 (stereo not drawn),9,-86*,?,2.9µM*,15µM*,5%
CC1=C(C(=O)N2CCCCCC2)CC(CC(=O)NCC2CCCCC2)C(=O)N1Cc1ccc(F)cc1 (stereo not drawn),nt,-25,nt,?,23µM*,nt
COc1ccc(CCNC(=O)CSCc2nc(-c3cccc(C)c3)oc2C)cc1OC,nt,nt,nt,?,21µM*,7%
CCOC(=O)C1=C(CSc2nc(CC)c(C)cc2C#N)OC(N)=C(C#N)C1c1ccc(OC)cc1 (stereo not drawn),-10,5,13%,16µM*,?,5%[56.1 µM]
CCc1cccc(NC(=O)Cn2c(=O)ccc3cc(S(=O)(=O)N4CCC(C)CC4)ccc32)c1,nt,nt,nt,16µM*,18µM*,4%
COC(=O)c1ccc(NC(=O)CN(C)S(=O)(=O)c2ccc(Br)s2)cc1,nt,nt,nt,-18%,-14%,2%[12.3 µM]
OC(c1ccccc1)c1ncc(-c2ccc(Cl)cc2)[nH]1 (stereo not drawn),nt,19,nt,-10%,-3%,nt
COc1ccc(C2CC2/C(=N/O)c2ccccn2)cc1 (stereo not drawn),-5,2,6%,?,13µM*,-3%
COc1ccc(S(=O)(=O)N2CCN(CC(=O)Nc3cc(C(F)(F)F)ccc3Cl)CC2)cc1,6,-17,-3%,10µM*,?,0%
CC(C)Nc1nc(N)c(C(=O)C23CC4CC(CC(C4)C2)C3)s1,3,24,1%,?,21µM*,2%
CSc1cc(-c2ccc(Cl)cc2)c(C(=O)NC(C)C)s1,1,-14,?,12µM*,9.2µM*,2%
CCOC(=O)[C@H](CS)NCCN[C@@H](CS)C(=O)OCC,nt,nt,nt,-7%,2%,nt
SMILES,Giardia kill,IL1B secr inh,ELG1 DNA repair,TDP1 cell noCPT,TDP1 cell CPT,TDP1 inh
C=C(C)Cn1c(SCC(=O)Nc2cccc(Cl)c2)nc2sc3c(c2c1=O)CCCC3,nt,nt,nt,15µM*,?,nt
CCCCn1c(N)c(N(CCOC)C(=O)C2CC(=O)N(c3cccc(SC)c3)C2)c(=O)[nH]c1=O (stereo not drawn),-23,2,1%,4%,-11%,-12%
CN(CC(=O)Nc1ccc(F)c(F)c1F)C(=O)c1ccc2c(c1)OCCO2,7,7,17%,1%,3%,0%
COc1ccc(CCn2c(-c3cc([N+](=O)[O-])cc([N+](=O)[O-])c3)nc3nc4ccccc4nc32)cc1,-28,14,21%,?,?,4%
COc1ccc(NC(=S)N2CCCC2)c(OC)c1,4,3,1%,-14%,-18%,-1%
COc1ccc(S(=O)(=O)NCC(=O)N(CC(=O)NCc2ccco2)Cc2ccc(F)cc2)cc1,8,-11,-20%,-19%,-1%,6%[0.0935 µM]
O=C(Nc1ccc2c(c1)OCO2)c1cc(C2CCCCN2S(=O)(=O)c2ccccc2)on1 (stereo not drawn),nt,-25,nt,?,16µM*,nt
O=C(c1ccc(C(F)(F)F)cc1)N(Cc1cc2ccc(F)cc2nc1N1CCOCC1)C1CC1,nt,nt,nt,?,3%[9.04 µM],nt
O=C(CCCl)N1CCCC2(CCCCC2)C1,-16,5,?,18%,-12%,nt
CCc1ccc2nc(N(CCCN(C)C)C(=O)c3ccc(S(=O)(=O)N(C)C4CCCCC4)cc3)sc2c1,-6,-61*,-8%,?,16µM*,7%
COc1ccc(NC(=O)c2coc(C)c2)cc1,3,-17,?,-13%,-21%,nt
CCCCn1c(N)c(N(CCOC)C(=O)C2CCN(c3ncnc4sc(C)c(C)c34)CC2)c(=O)[nH]c1=O,-10,4,?,?,5%,nt
Cc1ccnc(NS(=O)(=O)c2ccc(NC(=O)c3ccc(Cl)cc3[N+](=O)[O-])cc2)n1,-6,-21,1%,12%,-13%,7%
